# From PubChem BioAssay (NCI)
# Compounds without any hit were thinned out: in the full panel of roughly 83,000, 20% have a hit.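 How to read the values: 0–100, growth inhibition (40 = 60% inhibited); 0, no net growth; -100 to 0, cell death (-40 = 40% of starting cells died; -100 = all dead).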 Unmarked numbers belong to inactive results. Calls of active or inactive are those of the source. Rule for the calls: active = growth percent below 10; inactive = the rest.
# Columns and labels:
# Experiment in all cases: NCI-60 one-dose screen, 48 h (100 = growth as untreated, 0 = no growth, -100 = all killed)
# Details in all cases: 10 µM unless noted
# DU-145 prostate = system: DU-145 prostate
# K-562 leukemia = system: K-562 leukemia
# MALME-3M melanoma = system: MALME-3M melanoma
# MDA-MB-231 breast = system: MDA-MB-231 breast
# RXF 393 renal = system: RXF 393 renal
# SF-268 CNS = system: SF-268 CNS
# SF-295 CNS = system: SF-295 CNS
# SF-539 CNS = system: SF-539 CNS
# UACC-257 melanoma = system: UACC-257 melanoma
# M14 melanoma = system: M14 melanoma
# HCT-15 colon = system: HCT-15 colon
# HT29 colon = system: HT29 colon
# SNB-75 CNS = system: SNB-75 CNS
# SNB-19 CNS = system: SNB-19 CNS
# U251 CNS = system: U251 CNS
# PC-3 prostate = system: PC-3 prostate
# SK-MEL-5 melanoma = system: SK-MEL-5 melanoma
# UACC-62 melanoma = system: UACC-62 melanoma
# SK-MEL-28 melanoma = system: SK-MEL-28 melanoma
# LOX IMVI melanoma = system: LOX IMVI melanoma
SMILES,growth (DU-145 prostate),growth (K-562 leukemia),growth (MALME-3M melanoma),growth (MDA-MB-231 breast),growth (RXF 393 renal),growth (SF-268 CNS),growth (SF-295 CNS),growth (SF-539 CNS),growth (UACC-257 melanoma),growth (M14 melanoma),growth (HCT-15 colon),growth (HT29 colon),growth (SNB-75 CNS),growth (SNB-19 CNS),growth (U251 CNS),growth (PC-3 prostate),growth (SK-MEL-5 melanoma),growth (UACC-62 melanoma),growth (SK-MEL-28 melanoma),growth (LOX IMVI melanoma)
Cc1cc(C)c(-c2cc(O)c(-c3c(C)cc(C)cc3C)cc2O)c(C)c1,20.3%,8.34% (active),54.9%,51.5%,18%,55.3%,30.2%,-25.8% (active),73.8%,20.7%,23.6%,8.84% (active),-10.3% (active),45.9%,25.2%,43.2%,25.5%,34.2%,42.8%,
Cc1cnc(N)nc1OCC(C)(C)CNC(=O)c1cccc(-c2ccc(S(=O)(=O)Nc3ccc4c(c3)N(C(=O)C3CC3)CCC4)cc2)c1,77.4%,34.3%,80.7%,68.1%,74.6%,67.5%,55.3%,75.2%,46.6%,96.4%,67.6%,42.1%,48.1%,67.9%,59.4%,51.8%,-36.1% (active),47.8%,82.4%,
c1ccc(-c2nc(N3CCCNCC3)c3nc(-c4ccccc4)oc3n2)cc1,-18.4% (active),0.76% (active),76.9%,-3.19% (active),27.1%,52%,96.2%,76.3%,100%,95.7%,-80.4% (active),-63.4% (active),53.1%,70.4%,-90.9% (active),-27.3% (active),55.6%,-77.8% (active),83.7%,
CCCCCn1c(C)cc(/C=C\c2ccc3cc(C)ccc3[n+]2C)c1C,-52.3% (active),9.64% (active),-67.5% (active),-46.8% (active),-60.8% (active),-61% (active),-90.9% (active),-85.8% (active),-99.1% (active),-71.2% (active),-12% (active),-61.8% (active),-94.4% (active),-89.8% (active),,-47.9% (active),-95.7% (active),-89.8% (active),-87.1% (active),
CC1Cc2c(Cl)ncnc2N(C)c2ccccc21 (configuration not stated),65.6%,37.6%,0.822% (active),-33.8% (active),13.6%,24.4%,19.9%,33%,11.5%,14.7%,12.6%,-24.1% (active),82.8%,28.4%,,16.3%,-75.1% (active),13.5%,20.9%,-43.6% (active)
O=C1/C(=C\c2cccn2Cc2ccccc2)c2ccccc2N1c1c(Cl)cccc1Cl,95.2%,87.6%,54%,28.9%,68%,80.6%,77.5%,95.4%,87.2%,77%,4.9% (active),52.4%,59.1%,79.7%,,51.4%,-5.28% (active),42%,98.4%,88.8%
CCOC(=O)c1nn(C2CCCCO2)c2ccc(NC(=O)CN3CCOCC3)cc12 (configuration not stated),107%,90.4%,104%,102%,122%,97.5%,101%,98.1%,98.8%,102%,106%,116%,80.7%,98.8%,97.9%,107%,102%,102%,109%,
C#C[C@]1(O)CC[C@H]2[C@@H]3CC=C4c5nc(Nc6ccc(OC)cc6OC)sc5CC[C@]4(C)[C@H]3CC[C@@]21C,39%,6.12% (active),-21.8% (active),1.72% (active),-60% (active),4.95% (active),-66.3% (active),-59.5% (active),-20.3% (active),-41.4% (active),-39.1% (active),-12.8% (active),-53.6% (active),31.2%,,-3.17% (active),-92.2% (active),-36.8% (active),-49.1% (active),-78.3% (active)
COc1ccc(-c2c(C)nn3c(NCCN4CCOCC4)cc(C)nc23)cc1OC,106%,97.8%,96.8%,86%,83.6%,101%,82%,81.9%,99.9%,96.3%,95.1%,94.4%,93.2%,91.4%,,89.7%,97.2%,97.6%,103%,87.5%
O=C(Nc1cccnc1)c1ccc2ccc3ccc(C(=O)Nc4cccnc4)nc3c2n1,14.6%,17.1%,46.7%,25.2%,-50.4% (active),15.9%,5.39% (active),-6.56% (active),30.8%,15.5%,19.9%,7.42% (active),40.6%,13.2%,,33.2%,26.3%,29%,17.7%,
O=C(N/N=C/c1c(Cl)cccc1Cl)c1cccc(Nc2ccnc(C(F)(F)F)c2)c1,120%,104%,113%,76.8%,111%,125%,90.3%,92.9%,102%,80.8%,78.5%,96.7%,93.7%,85.7%,,77%,54.6%,72.5%,99.3%,
Nc1ccc2c(c1)Cc1cc(NC(=O)C(F)(F)F)ccc1-2,99.2%,108%,108%,71.2%,113%,96.1%,99.8%,97.6%,104%,109%,96.4%,90.8%,98.6%,101%,,99.5%,98.4%,93.7%,102%,102%
Cc1ncc(C(=O)Nc2ccc(CN3CCN(C)CC3)c(C(F)(F)F)c2)cc1C#Cc1c(N)ncc2ccc(C#N)cc12,27.7%,4.11% (active),-34.3% (active),-12.5% (active),-45% (active),42.1%,74.4%,48.4%,-1.39% (active),-12% (active),28%,11.9%,56.4%,77.5%,,48.7%,16.2%,22.5%,23.7%,-62.4% (active)
Cc1ccc(N)c(O)c1,115%,94.3%,72.4%,81.7%,82.1%,103%,121%,99.1%,80.6%,85.6%,83.8%,95.8%,32.7%,102%,92.7%,75.8%,96.1%,101%,103%,
CC(C)[C@H]1COC(=O)N1[C@@H]1C(=O)N([C@@H](CCC(=O)N2CCN(C3CCCC3)CC2)C(=O)N[C@@H]2CCCc3ccccc32)[C@@H]1/C=C/c1cccc(Cl)c1,65.3%,45.5%,82.3%,44.7%,50%,28.5%,54%,68.9%,20.5%,36.6%,34.1%,13%,92%,56.6%,46.6%,25.7%,11.7%,67.8%,71.7%,
